CHO-K1 Ca ag – counter-screen for M1 agonists: effect in parental CHO-K1 cells. Fluo-8 calcium fluorescence; scaled to maximal ATP response, vehicle zero. AID 602248, 2012. hit rate 0.48% among 360,000. activation, % at 3 µM; in the data active = activation above about 15%;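 note: untransfected CHO-K1 host cells lacking M1 receptor as counterscreen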
CHO-K1 Ca antag – nonselective inhibitor or artifact in parental CHO-K1 cells | ATP-induced calcium, Fluo-8 fluorescence | inhibition, % at 3 µM | hit rate 0.6% among 360,000;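 active = inhibition above a per-plate cutoff, the plate's mean sample inhibition plus 3 SD, cut at about 24% in these data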;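 note: 0% = DMSO plus EC80 ATP and 100% = DMSO alone without ATP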
CHO-K1 Ca PAM – nonselective calcium activators in parental CHO-K1 cells, primary screen, counter-screen for M1 PAM project, cell-based, Fluo-8 calcium fluorescence, full deck, 1536-well | ATP EC20; 0% at ATP EC20, 100% at ATP max | activation, % at 3 µM | hit rate 0.02% among 360,000 | AID 602247, 2012;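 active = activation above the run cutoff, the mean activation of all test compounds plus 3 SD, cut at about 40% in these data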;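 note: peak over basal fluorescence ratio in a 140 s read after ATP addition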
CHRM1 PAM – human M1 muscarinic receptor positive allosteric modulators, primary screen, CHO-K1 cells, Fluo-8 calcium fluorescence, 1536-well; Muscarinic acetylcholine receptor M1 (Homo sapiens), P11229; CHO-K1 hM1, ACh EC20; 0% = ACh EC20, 100% = maximal ACh; activation, % at 3 µM; hit rate 0.088% among 360,000; AID 588819, 2011; in the data active = activation above about 19%, passing the limit was not always enough
Target sequence (P11229 whole entry, looked up): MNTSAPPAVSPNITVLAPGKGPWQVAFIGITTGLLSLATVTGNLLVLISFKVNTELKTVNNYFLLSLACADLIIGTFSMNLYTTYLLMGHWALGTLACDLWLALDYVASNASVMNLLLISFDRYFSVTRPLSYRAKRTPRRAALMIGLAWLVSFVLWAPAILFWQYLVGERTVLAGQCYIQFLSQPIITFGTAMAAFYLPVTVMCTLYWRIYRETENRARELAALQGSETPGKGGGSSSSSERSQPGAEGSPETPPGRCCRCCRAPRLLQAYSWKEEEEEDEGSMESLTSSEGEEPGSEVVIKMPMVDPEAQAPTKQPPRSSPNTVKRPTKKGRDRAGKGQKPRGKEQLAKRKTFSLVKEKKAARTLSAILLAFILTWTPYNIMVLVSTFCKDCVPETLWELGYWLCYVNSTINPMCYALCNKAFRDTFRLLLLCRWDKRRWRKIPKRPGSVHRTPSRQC
M1 antag – human M1 muscarinic receptor antagonists, primary screen, CHO-K1 cells, Fluo-8 calcium fluorescence, 1536-well. CHO-K1 hM1, ACh EC80 antagonist. inhibition, % at 3 µM. hit rate 1.3% among 360,000. AID 588852, 2011;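 active = percent inhibition above its own plate's cutoff, namely the mean of that plate's compound wells plus 3 SD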;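 note: peak over basal fluorescence ratio during 140 s after agonist addition; 0% = ACh EC80 plus DMSO and 100% = DMSO alone without agonist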
CHRM1 agonist – human M1 muscarinic receptor agonists, primary screen, Fluo-8 calcium fluorescence, CHO-K1 cells, HTS. Muscarinic acetylcholine receptor M1 (Homo sapiens), P11229. CHO-K1 hM1, agonist mode; 0% DMSO, 100% acetylcholine EC100. activation, % at 3 µM. hit rate 0.33% among 360,000;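 active = activation above the run's mean compound activation plus 3 SD, cut at about 16% in these data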;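 note: peak over basal fluorescence ratio within a 140 s kinetic read after compound addition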
Starred values were filed as active, the others as inactive; + = active, no number. A selection: hits, their analogues and other compounds. The true share with any hit is near 2.4%.

SMILES | CHO-K1 Ca ag | CHO-K1 Ca antag | CHO-K1 Ca PAM | CHRM1 PAM | M1 antag | CHRM1 agonist
Cn1c(SCC(=O)N/N=C/C=C/c2ccco2)nc2ccccc21 | 0.4 | -2.2 | 15.2 | 4.1 | -3.4 | -6.6
C[C@]12CCC(=O)C=C1[C@H](O)C[C@@H]1[C@@H]2[C@@H](O)C[C@@]2(C)[C@H]1CC[C@]2(O)C(=O)CO | 2.2 | 33.2* | -8.4 | -0.5 | -24.7 | -1.9
O=C1NC(=S)NC1=Cc1ccc(Cl)cc1Cl | -0.5 | 25.6* | -14.1 | 1.1 | -3.3 | -1.6
CCOC(=O)C1CCN(c2ncnc3c2oc2ccc(Cl)cc23)CC1 | 1.4 | 27.2* | -5.2 | -6.3 | 5.7 | -0.9
Cc1ccc(C(=O)N/C(=C\c2ccco2)C(=O)NCCN2CCCCC2)cc1C | 0.2 | -2.3 | -9.0 | 5.6 | -3.2 | -5.9
CCn1c(SCC(=O)NCc2ccc(F)cc2)nc2c(c1=O)SC(C)C2 (stereo not given) | 0.2 | 14.1 | -4.4 | 3.6 | 7.1 | 0.3
CC(=O)NCCNc1nc(NCc2ccccc2)nc2ccsc12 | 10.3 | 9.3 | -11.1 | -27.4 | 7.9 | 31.8*
[O-][n+]1ccc(CC(O)(C(F)(F)F)C(F)(F)F)cc1 | -0.5 | 14.5 | -14.3 | 13.5 | -17.0 | -2.1
Cn1ncc(Oc2ccc([N+](=O)[O-])cc2)c(Cl)c1=O | 15.3* | 6.8 | 2.8 | 5.7 | -2.0 | -2.7
Cc1cc(C)c(OCC(=O)NCC(c2ccco2)N2CCCCC2)c(C)c1 (stereo not given) | -0.3 | -3.5 | -13.7 | -15.6 | 9.7 | -8.6
O=C(CNC(=O)N1CC(=O)Nc2ccccc21)Nc1nccs1 | 1.8 | -13.9 | 16.2 | 5.9 | -7.5 | 0.0
CCOC(=O)C1=C(C)N(C)C(=S)NC1c1cc(OC)ccc1OC (stereo not given) | -0.3 | 8.3 | -3.7 | 7.5 | 8.7 | -11.8
CCCN1C2CCCC1CC(NC(=O)c1ccccc1Br)C2 (stereo not given) | -0.1 | 0.1 | -8.3 | -20.9 | 47.0* | -8.7
CCOC(=O)C1CCCN(C2CCN(Cc3nc(-c4ccccc4)no3)CC2)C1 (stereo not given) | 1.1 | -1.3 | 10.9 | -21.8 | 42.4* | 41.7*
CCc1ccc(C(O)c2ncc(-c3ccccc3OC)[nH]2)cc1 (stereo not given) | 4.2 | -10.0 | 6.1 | -10.8 | 4.6 | 1.8
O=C(CCC1CCCN(c2ncccn2)C1)NCc1ccc(F)c(F)c1 (stereo not given) | 0.5 | -6.8 | 18.9 | 12.2 | -6.4 | -12.8
CC(C)C(=O)Nc1ccc2c(c1)nc(CCN1CCN(c3ccccc3)CC1)n2C | 0.3 | 10.6 | -15.9 | -19.4 | 44.5* | -8.3
COCCN(Cc1ccccc1)C(=O)Cc1ccc(OC)c(S(=O)(=O)N2CCOCC2)c1 | 2.4 | -6.9 | 11.8 | 3.9 | -10.3 | -1.1
CCN(CC)S(=O)(=O)c1ccc(C(=O)OCn2nnc3ccccc3c2=O)cc1 | 10.7 | 7.6 | 2.1 | -14.7 | + | -1.6
Cc1csc(N/N=C\c2cccnc2)n1 | 17.0* | 8.4 | 13.6 | 7.2 | -4.8 | -6.5
COC(=O)c1ccc(C2C(C(=O)Nc3ccc(C)cc3C)=C(C)Nc3ncnn32)cc1 (stereo not given) | -0.2 | 23.8* | -7.1 | 9.9 | -12.4 | -6.0
CC(C)CCNC(=O)Nc1ccc2c(c1)N(C)C(=O)CS2 | 1.4 | 21.1 | -7.8 | -11.0 | 32.9* | 0.0
CC1=C(NCCc2ccccc2)CCC1=O | 1.2 | -7.0 | 19.3 | -0.5 | -27.7 | -5.9
O=C(CSc1c[nH]c2ccccc12)N1CCOCC1 | 0.4 | -11.8 | 20.3 | 6.6 | -10.1 | -4.8
CCOC(=O)c1ccc(Oc2nc(NC)nc(SC)n2)cc1 | -0.1 | -13.3 | 10.8 | 14.7 | -16.5 | 1.4
CC(C)C(NC(=O)OCc1ccccc1)C(=O)NC(Cc1ccc(O)cc1)C(=O)O (stereo not given) | 0.9 | -4.8 | -10.6 | 5.3 | -9.0 | -3.0
